Experimental findings from PubChem BioAssay (Tox21) are described below.

Results filed as inconclusive are left out. Calls of active or inactive are those of the source. The call rests on the fitted dose curve; in most records, active means well fitted activation curve with a large enough effect in the repeat runs; inconclusive means weak or mixed curves; inactive means flat fitted curve, though single readings scatter.
On the % scale 0 is the no-effect control and ±100 the full control effect.

A short description of this test: A CellTox Green Cytotoxicity Assay to monitor cytotoxicity in HepG2 cells - 40 hour (AID 1224879). Further: nearly all actives have a fitted effect of over 40% in size. The note with it: CellTox Green fluorescence; series mostly up to 76.8 µM; cytotoxicity increase: at the top concentration. The source says:
National Center for Advancing Translational Sciences [NCATS]
NIH Chemical Genomics Center [NCGC]
U.S. Environmental Protection Agency [EPA]
National Institutes of Environmental Health Sciences [NIEHS]
National Toxicology Program [NTP]
Cell-based models are critical for drug discovery. Determining the natural cytotoxic effects resulting from test compounds is an essential research activity. A CellTox Green Cytotoxicity Assay to monitor cytotoxicity in real time of continues cell culture during 40 hours of the compound treatment was used to screen Tox21 10K library compounds in HepG2 cells. CellTox Green Cytotoxicity Assay is a nonlytic, homogeneous, biofluorescent method to measure cytotoxicity in cell culture after experimental manipulation. The assay system uses a proprietary asymmetric cyanine dye that is excluded from viable cells but preferentially stains the dead cell's DNA. […] Viable cells produce no appreciable increases in fluorescence. Therefore, the fluorescence signal produced by the binding interaction with dead cell DNA is proportional to cytotoxicity.
The mixture of HepG2 cell suspension and reagents were dispensed at 600cells/6 ul/well in 1536-well tissue culture treated black solid bottom plates using a Multidrop dispenser. After the assay plates were incubated at a 37 C/5% CO2 incubator for 5 hours, 23 nL of compounds dissolved in DMSO, positive and negative controls was transferred to the assay plate by a pintool work station. The plates were incubated at 37 C for 40 hours. The fluorescence intensity were measured at 0h, 8h, 16h, 24h, 32h and 40h time points using ViewLux plate reader during compound treatment.
With `C=CCCCCCCCC`, the “cytotoxicity increase” value is 1.07% (inactive).
In the case of `CC(=O)O[C@@H]1CC2CCC1(C)C2(C)C` (stereo not given in full) it was 1.17% (inactive).
The value for `OCC(O)CN1CCN(c2ccccc2)CC1` (stereo not given) was -5.41% [at 35.3 µM] (inactive); that for `CCCC(CC)c1ccccc1` (stereo not given) was 8.43% (inactive); that for `COc1cc(/C=C/C(N)=O)cc(OC)c1OC` was -17.1% [at 35.3 µM] (inactive).
For the compound `CCCC(=O)OC/C=C(\C)CCC=C(C)C`, the “cytotoxicity increase” value is 14.4% (inactive).
The value for `CCCC(=O)Nc1ccc(OCC(O)CNC(C)C)c(C(C)=O)c1` (stereo not given) was -11.1% [at 35.3 µM] (inactive); that for `c1ccc(B(c2ccccc2)c2ccccc2)cc1` was 6.81% (inactive).
In the case of `CC(C)c1ccc(C=O)cc1` it was 0.545% (inactive).
In the case of `Cc1ccc(C)c([N+](=O)[O-])c1` it was -1.28% (inactive); in that of `CCCCCCCCCCCCCCC(=O)NC(CO)CCCCCCCCCCCCCC` (stereo not given), -3.25% (inactive); in that of `CCOc1cccc(N)c1`, -2.35% (inactive).
On to `O=C[O][Al]([O]C=O)[O]C=O`, for which the “cytotoxicity increase” value is -15.5% (inactive).
In the case of `CC(C)COC(=O)c1ccccc1` it was -6.45% (inactive); in that of `C[C@]12CCC(=O)C=C1CC[C@H]1[C@@H]3CC[C@](O)(C(=O)CO)[C@@]3(C)C[C@H](O)[C@@]12F`, -16.5% [at 35.3 µM] (inactive).
The value for `COC(=O)/C=C\C(=O)O` was -13.2% (inactive).
In the case of `Cc1ccc(C(=O)O)cc1[N+](=O)[O-]` it was 7.44% (inactive); in that of `O=C(CCCCC(=O)Nc1c(I)cc(I)c(C(=O)O)c1I)Nc1c(I)cc(I)c(C(=O)O)c1I`, -0.841% [at 35.3 µM] (inactive).
As to `N#Cc1cscn1`, the “cytotoxicity increase” value was 1.64% (inactive).
For the compound `CO/N=C(/C(=O)N[C@@H]1C(=O)N2C(C(=O)[O-])=C(C[n+]3ccn4ncccc43)CS[C@H]12)c1nsc(N)n1`, the “cytotoxicity increase” value was -18.4% [at 35.3 µM] (inactive).
As to `CC(C)OC(=O)CCC(=O)OC(C)C`, the “cytotoxicity increase” value was -14.6% (inactive).
For the compound `CN(C)CC/C=C1/c2ccccc2COc2ccc(CC(=O)O)cc21`, the “cytotoxicity increase” value was -2.51% [at 35.3 µM] (inactive).
The value for `O=C(CCCl)NCCc1ccccc1` was 0.402% [at 35.3 µM] (inactive); that for `C[C@@H](O)C(=O)O` was -6.55% (inactive); that for `Fc1ccccc1` was -8.98% (inactive).
In the case of `COP(=O)(O)OP(=O)(O)OC` it was -3.11% (inactive); in that of `O=C(O)CONC(=O)c1ccccc1`, 7.39% (inactive).
Consider `CCOC(=O)CC1(C)OCC(C)O1` (stereo not given), for which the “cytotoxicity increase” value was -0.266% (inactive).
As to `OC[C@@H](O)C(O)[C@@H](O)CO` (stereo not given in full), the “cytotoxicity increase” value is -0.341% (inactive).
Regarding `CC(=O)OC1CCCCC1C(C)(C)C` (stereo not given), the “cytotoxicity increase” value was -10.2% (inactive).
The value for `CCO[Si](CC)(OCC)OCC` was -3.62% (inactive).
The value for `CC(=O)CCc1ccc(OC(C)=O)cc1` was -4.15% (inactive); that for `O=Cc1cc2ccccc2o1` was -0.649% (inactive); that for `CCC[C@@H]1C[C@@H](C(=O)N[C@@H]([C@H]2O[C@H](SC)[C@H](O)[C@@H](O)[C@H]2O)[C@@H](C)O)N(C)C1` was -8.45% [at 35.3 µM] (inactive).
The value for `COc1cc2c(cc1OC)CN(C(=O)[C@H](C)N[C@@H](CCc1ccccc1)C(=O)O)[C@H](C(=O)O)C2` was -16% [at 35.3 µM] (inactive); that for `CN(C)CCCO[C@@H]1[C@H]2OC(C)(C)O[C@H]2O[C@@H]1C(O)CO` (stereo not given in full) was -12.9% [at 35.3 µM] (inactive); that for `C=CCOC(=O)CCCCCC` was -5.55% (inactive).
As to `OCC1(CO)COCOC1`, the “cytotoxicity increase” value is 29.9% (inactive).
The value for `c1ccc(-c2nn[nH]n2)cc1` was -4.11% (inactive); that for `O=C1OCCO1` was -4.34% (inactive).
